Assay [1] in a line: ATG_M_61_XSP1: Attagene TRANS-FACTORIAL Multi-Species (XSP1) HepG2 Assay for M61 Transcription Factor (Internal Marker) (AID 2283797). Put shortly:
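HepG2 cells transiently transfected with multiplexed GAL4-driven reporter units, dosed 24 h with 3 nM 6-alpha-fluorotestosterone present. Reporter mRNA quantified by RT-PCR, 6-FAM labelling, HpaI digestion and capillary electrophoresis; internal-marker background control, gain of signal versus DMSO.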

Assay [2] can be described thus: ATG_M_32_XSP1: Attagene TRANS-FACTORIAL Multi-Species (XSP1) HepG2 Assay for M32 Transcription Factor (Internal Marker) (AID 2283799). Put shortly: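 HepG2 cells transiently transfected with multi-species TRANS reporter units, dosed 24 h with 3 nM 6-alpha-fluorotestosterone present. Internal-marker reporter mRNA quantified by RT-PCR and capillary electrophoresis; positive-direction fit versus DMSO.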

For assay [3], the target named is Peroxisome proliferator-activated receptor gamma (Homo sapiens) (UniProt P37231). Description: ATG_hPPARg_XSP1: Attagene TRANS-FACTORIAL Multi-Species (XSP1) HepG2 Assay for human Peroxisome Proliferator-activated Receptor gamma (PPARg) (AID 2283800). Put shortly:
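HepG2 cells transiently transfected with GAL4-UAS reporter units carrying chimeric NR-Gal4 proteins; 3 nM 6-alpha-fluorotestosterone present. After 24 h dosing, reporter mRNA quantified by RT-PCR and capillary electrophoresis; gain of signal relative to DMSO.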

Assay [4] has as its target mouse Peroxisome Proliferator-activated Receptor gamma (PPARg), Pparg (gene 19016) (UniProt P37238). Description: ATG_mPPARg_XSP1: Attagene TRANS-FACTORIAL Multi-Species (XSP1) HepG2 Assay for mouse Peroxisome Proliferator-activated Receptor gamma (PPARg) (AID 2283802). Put shortly:
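HepG2 cells transiently transfected with GAL4-UAS reporter units driven by mouse PPARg–GAL4 chimera; 3 nM 6-alpha-fluorotestosterone present. After 24 h dosing, reporter mRNA quantified by RT-PCR, fluorescent labelling and capillary electrophoresis; gain of signal versus DMSO.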

The target in assay [5] is Nuclear receptor subfamily 1 group I member 2 (Mus musculus) (UniProt O54915). The experiment in a line: ATG_mPXR_XSP1: Attagene TRANS-FACTORIAL Multi-Species (XSP1) HepG2 Assay for mouse Pregnane X Receptor (PXR) (AID 2283803). Put shortly: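 Transiently transfected HepG2 cells expressing a receptor-Gal4 chimera drive a GAL4-UAS reporter; 3 nM 6-alpha-fluorotestosterone included. Reporter mRNA read 24 h post-dose by RT-PCR and capillary electrophoresis; gain of signal relative to DMSO.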
Chain of Nuclear receptor subfamily 1 group I member 2 (Mus musculus) (O54915 whole entry, looked up, the tested form may be a part): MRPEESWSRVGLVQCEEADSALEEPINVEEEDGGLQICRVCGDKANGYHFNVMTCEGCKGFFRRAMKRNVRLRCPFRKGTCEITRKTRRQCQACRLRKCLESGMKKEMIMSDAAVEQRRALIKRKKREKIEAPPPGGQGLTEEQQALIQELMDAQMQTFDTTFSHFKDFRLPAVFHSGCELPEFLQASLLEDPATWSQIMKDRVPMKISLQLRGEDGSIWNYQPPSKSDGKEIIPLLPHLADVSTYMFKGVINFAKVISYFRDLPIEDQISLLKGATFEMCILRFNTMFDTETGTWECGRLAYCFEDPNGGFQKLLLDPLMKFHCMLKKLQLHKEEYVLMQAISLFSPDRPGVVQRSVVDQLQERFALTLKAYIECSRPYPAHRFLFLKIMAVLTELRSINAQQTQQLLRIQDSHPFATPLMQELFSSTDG

The target of assay [6] is zebrafish Thyroid Hormone Receptor alpha (TRa), thraa (gene 30670) (UniProt Q98867). Description: ATG_zfTRa_XSP1: Attagene TRANS-FACTORIAL Multi-Species (XSP1) HepG2 Assay for zebrafish Thyroid Hormone Receptor alpha (TRa) (AID 2283807). Put shortly:
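HepG2 cells transiently transfected with GAL4-UAS reporter units including a zebrafish TRa–Gal4 chimera, dosed 24 h with 3 nM 6-alpha-fluorotestosterone present. Reporter mRNA quantified by RT-PCR and capillary electrophoresis; gain versus DMSO.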

Assay [7] addresses human Thyroid hormone Receptor beta (TRb), THRB (gene 7068) (UniProt P10828). Description: ATG_hTRb_XSP1: Attagene TRANS-FACTORIAL Multi-Species (XSP1) HepG2 Assay for human Thyroid hormone Receptor beta (TRb) (AID 2283808). Put shortly:
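HepG2 cells transiently transfected with reporter units driving GAL4-UAS reporters for chimeric NR-Gal4 proteins; 24 h chemical exposure with 3 nM 6-alpha-fluorotestosterone present. Reporter mRNA quantified by RT-PCR and capillary electrophoresis, gain of signal versus DMSO.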

For assay [8], the target named is zebrafish Thyroid Hormone Receptor beta (TRb), thrb (gene 30607) (UniProt Q9PVE4). The experiment in a line: ATG_zfTRb_XSP1: Attagene TRANS-FACTORIAL Multi-Species (XSP1) HepG2 Assay for zebrafish Thyroid Hormone Receptor beta (TRb) (AID 2283809). Put shortly: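 HepG2 cells transiently transfected with multiplexed GAL4-UAS reporter units expressing chimeric zebrafish TRb–Gal4. Dosed 24 h with 3 nM 6-alpha-fluorotestosterone present; reporter mRNA measured by RT-PCR, HpaI digestion and capillary electrophoresis; gain of signal versus DMSO.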
Chain of zebrafish Thyroid Hormone Receptor beta (TRb), thrb (gene 30607) (Q9PVE4 whole entry, looked up, the tested form may be a part): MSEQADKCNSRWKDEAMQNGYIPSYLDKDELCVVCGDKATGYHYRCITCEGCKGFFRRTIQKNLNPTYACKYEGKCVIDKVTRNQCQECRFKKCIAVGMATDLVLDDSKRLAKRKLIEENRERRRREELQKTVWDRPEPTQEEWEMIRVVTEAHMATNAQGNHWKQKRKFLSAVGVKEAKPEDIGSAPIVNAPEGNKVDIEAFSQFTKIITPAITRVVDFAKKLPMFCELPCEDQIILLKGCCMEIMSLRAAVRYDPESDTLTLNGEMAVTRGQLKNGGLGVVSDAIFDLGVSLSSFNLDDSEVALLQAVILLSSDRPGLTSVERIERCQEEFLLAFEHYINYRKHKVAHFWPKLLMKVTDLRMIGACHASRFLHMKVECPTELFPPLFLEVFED

The nature of assay [9]: ATG_XTT_Cytotoxicity_XSP1: Cytotoxicity Assessment in the Attagene TRANS-FACTORIAL Multi-Species (XSP1) HepG2 Assay (AID 2283810). Put shortly:
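XTT viability readout taken at 24 hours post-dosing in HepG2 liver cells co-treated with 3 nM 6-alpha-fluorotestosterone. Signal loss relative to DMSO controls reflects cytotoxicity.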

Assay [10] is described as follows: ATG_M_06_XSP2: Attagene TRANS-FACTORIAL Multi-Species (XSP2) HepG2 Assay for M06 Transcription Factor (Internal Marker) (AID 2283811).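 Further: hits are increases in signal above the DMSO baseline.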 The essentials: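 HepG2 cells transiently transfected with GAL4-UAS multi-reporter constructs, dosed 24 h with 3 nM 6-alpha-fluorotestosterone plus 1.5 nM norgestrel present to stimulate androgen receptor. Reporter mRNA quantified by RT-PCR, 6-FAM labelling, HpaI digestion and capillary electrophoresis; gain-of-signal fitted versus DMSO baseline.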

Assay [11] deals with Estrogen receptor beta (Homo sapiens) (UniProt Q92731). The experiment in a line: ATG_hERb_XSP2: Attagene TRANS-FACTORIAL Multi-Species (XSP2) HepG2 Assay for human Estrogen Receptor (ERb) (AID 2283813).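 Further: actives raise reporter mRNA above DMSO so AC50 reflects agonist induction.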 Put shortly:
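HepG2 cells transiently transfected with GAL4-UAS reporter units and chimeric human ERb-Gal4, 24 h exposure. Reporter mRNA quantified by RT-PCR with FAM labelling, HpaI digestion and capillary electrophoresis; gain of signal versus DMSO.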

For assay [12], the system named is zebrafish Estrogen Receptor (ER2a), gene 317734. The experiment in a line: ATG_zfER2a_XSP2: Attagene TRANS-FACTORIAL Multi-Species (XSP2) HepG2 Assay for zebrafish Estrogen Receptor (ER2a) (AID 2283818).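 Further: hits raise reporter mRNA so AC50 reflects activation of zebrafish ER2a.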 The essentials:
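HepG2 cells transiently transfected with GAL4-UAS reporter units and chimeric zebrafish ER2a-Gal4, exposed 24 h; medium contains 3 nM 6-alpha-fluorotestosterone and 1.5 nM norgestrel. Reporter mRNA quantified by RT-PCR, HpaI digestion, capillary electrophoresis; gain versus DMSO.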

In assay [13] the test system is turtle Estrogen Receptor (ERa), gene 101933533. The experiment in a line: ATG_trERa_XSP2: Attagene TRANS-FACTORIAL Multi-Species (XSP2) HepG2 Assay for turtle Estrogen Receptor (ERa) (AID 2283812).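 Further: human HepG2 liver cells transiently expressing turtle ERa-Gal4 chimeric receptor; actives raise reporter signal above DMSO so AC50 reflects agonist activity.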 Put shortly: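 HepG2 cells transiently transfected with GAL4-UAS reporter units expressing turtle ERa-Gal4 chimera. Reporter mRNA measured after 24 h dosing by RT-PCR, fluorescent labelling and capillary electrophoresis; gain of signal fitted versus DMSO.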

Assay [14] addresses GAL4 Transcription Factor (Internal Marker), GAL4 (gene 855828) (UniProt P04386). The experiment in a line: ATG_GAL4_XSP2: Attagene TRANS-FACTORIAL Multi-Species (XSP2) HepG2 Assay for GAL4 Transcription Factor (Internal Marker) (AID 2283814).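 Further: GAL4 reporter mRNA background control in MRTU transfected cells not a receptor target.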 Put shortly:
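HepG2 cells transiently transfected with GAL4-UAS reporter units, stimulated with 3 nM 6-alpha-fluorotestosterone plus 1.5 nM norgestrel, dosed 24 h. Reporter mRNA by RT-PCR/capillary electrophoresis; gain-of-signal fit versus DMSO, background control.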

The target of assay [15] is chicken Estrogen Receptor (ERa), ESR1 (gene 396099) (UniProt P06212). Description: ATG_chERa_XSP2: Attagene TRANS-FACTORIAL Multi-Species (XSP2) HepG2 Assay for chicken Estrogen Receptor (ERa) (AID 2283817).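 Further: actives raise reporter signal above DMSO so AC50 reflects ER activation.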 Put shortly:
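HepG2 cells transiently transfected with multiplexed GAL4-UAS reporter units expressing chimeric chicken ERa-Gal4; 24 h compound exposure. Reporter mRNA measured by RT-PCR with 6-FAM labelling, HpaI digestion and capillary electrophoresis; gain-of-signal fitted versus DMSO.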

Assay [16] relates to turtle Thyroid Hormone Receptor, alpha (TRa), gene 101949057. The experiment in a line: ATG_trTRa_XSP1: Attagene TRANS-FACTORIAL Multi-Species (XSP1) HepG2 Assay for turtle Thyroid Hormone Receptor, alpha (TRa) (AID 2283806). The essentials:
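HepG2 cells transiently transfected with GAL4-UAS reporter units and chimeric receptor-Gal4 constructs, with 3 nM 6-alpha-fluorotestosterone present. Reporter mRNA was quantified 24 h after dosing by RT-PCR, 6-FAM labelling and capillary electrophoresis; gain of signal versus DMSO.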

The nature of assay [17]: ATG_M_19_XSP1: Attagene TRANS-FACTORIAL Multi-Species (XSP1) HepG2 Assay for M19 Transcription Factor (Internal Marker) (AID 2283798). Put shortly: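 HepG2 cells transiently transfected with multiplexed GAL4-UAS reporter units, dosed 24 h with 3 nM 6-alpha-fluorotestosterone present for partial AR stimulation. Reporter mRNA measured by RT-PCR with capillary electrophoresis; gain-of-signal fitted relative to DMSO.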

Values joined by “and” are separate entries in the source; they are usually repeats but may differ in a detail not shown here. Equal values may be shown once. Inconclusive results are not listed. Where a structure was tested more than once in an assay, its records may differ in their call. Active and inactive are the calls of the source. How the source made its calls: active means hit-call score of the fitted dose curve at least 0.9, where 1 is the maximum; inconclusive means response in the unintended direction; inactive means score below 0.9.

In general, AC50 refers to the concentration at which the activity in the assay is half-maximal.

Chain of GAL4 Transcription Factor (Internal Marker), GAL4 (gene 855828) (P04386 whole entry, looked up, the tested form may be a part): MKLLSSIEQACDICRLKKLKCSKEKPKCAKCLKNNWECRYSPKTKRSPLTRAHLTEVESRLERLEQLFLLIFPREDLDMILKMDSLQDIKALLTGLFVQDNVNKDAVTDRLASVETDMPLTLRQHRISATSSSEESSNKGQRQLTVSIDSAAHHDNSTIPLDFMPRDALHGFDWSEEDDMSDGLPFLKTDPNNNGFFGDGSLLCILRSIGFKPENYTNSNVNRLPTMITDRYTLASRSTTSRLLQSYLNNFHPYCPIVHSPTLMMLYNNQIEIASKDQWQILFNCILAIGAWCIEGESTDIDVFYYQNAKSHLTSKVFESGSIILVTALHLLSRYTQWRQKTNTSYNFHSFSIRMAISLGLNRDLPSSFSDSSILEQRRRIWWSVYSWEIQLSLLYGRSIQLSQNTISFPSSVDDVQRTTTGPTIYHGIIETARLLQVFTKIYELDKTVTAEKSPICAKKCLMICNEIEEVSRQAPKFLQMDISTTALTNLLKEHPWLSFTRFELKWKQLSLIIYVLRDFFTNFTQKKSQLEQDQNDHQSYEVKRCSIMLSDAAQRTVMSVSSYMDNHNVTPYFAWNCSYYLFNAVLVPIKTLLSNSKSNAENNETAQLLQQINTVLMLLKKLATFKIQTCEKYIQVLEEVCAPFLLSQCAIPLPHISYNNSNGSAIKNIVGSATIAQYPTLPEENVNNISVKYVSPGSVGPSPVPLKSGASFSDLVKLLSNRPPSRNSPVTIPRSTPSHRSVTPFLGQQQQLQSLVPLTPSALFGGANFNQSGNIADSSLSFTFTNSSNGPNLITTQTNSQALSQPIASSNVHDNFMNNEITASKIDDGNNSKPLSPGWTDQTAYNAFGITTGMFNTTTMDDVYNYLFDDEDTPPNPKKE
Chain of zebrafish Thyroid Hormone Receptor alpha (TRa), thraa (gene 30670) (Q98867 whole entry, looked up, the tested form may be a part): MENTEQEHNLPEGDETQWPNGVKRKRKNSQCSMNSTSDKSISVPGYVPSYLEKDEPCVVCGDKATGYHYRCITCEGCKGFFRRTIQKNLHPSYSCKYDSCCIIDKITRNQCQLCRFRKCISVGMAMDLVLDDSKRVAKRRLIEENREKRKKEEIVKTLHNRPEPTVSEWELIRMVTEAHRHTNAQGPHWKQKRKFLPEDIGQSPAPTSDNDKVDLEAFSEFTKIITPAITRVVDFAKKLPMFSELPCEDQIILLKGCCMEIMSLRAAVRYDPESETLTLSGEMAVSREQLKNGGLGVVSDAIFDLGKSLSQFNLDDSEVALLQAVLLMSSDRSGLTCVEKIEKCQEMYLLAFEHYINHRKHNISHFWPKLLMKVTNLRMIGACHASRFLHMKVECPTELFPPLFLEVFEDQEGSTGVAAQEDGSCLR
Chain of Estrogen receptor beta (Homo sapiens) (Q92731 whole entry, looked up, the tested form may be a part): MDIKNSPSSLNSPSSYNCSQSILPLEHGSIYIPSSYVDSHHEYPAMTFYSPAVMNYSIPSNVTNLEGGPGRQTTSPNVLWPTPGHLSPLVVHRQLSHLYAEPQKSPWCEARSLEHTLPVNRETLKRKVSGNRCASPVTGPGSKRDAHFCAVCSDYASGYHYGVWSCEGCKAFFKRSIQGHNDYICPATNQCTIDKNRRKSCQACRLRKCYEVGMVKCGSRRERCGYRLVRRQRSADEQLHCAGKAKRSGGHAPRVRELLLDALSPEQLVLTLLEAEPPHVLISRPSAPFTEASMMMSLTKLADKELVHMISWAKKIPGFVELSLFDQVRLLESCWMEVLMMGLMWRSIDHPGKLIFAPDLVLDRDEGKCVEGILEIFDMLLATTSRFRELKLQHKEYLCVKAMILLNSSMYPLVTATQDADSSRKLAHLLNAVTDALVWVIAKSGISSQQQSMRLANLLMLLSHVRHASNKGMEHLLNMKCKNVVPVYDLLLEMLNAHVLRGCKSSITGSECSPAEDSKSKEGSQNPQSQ
Chain of chicken Estrogen Receptor (ERa), ESR1 (gene 396099) (P06212 whole entry, looked up, the tested form may be a part): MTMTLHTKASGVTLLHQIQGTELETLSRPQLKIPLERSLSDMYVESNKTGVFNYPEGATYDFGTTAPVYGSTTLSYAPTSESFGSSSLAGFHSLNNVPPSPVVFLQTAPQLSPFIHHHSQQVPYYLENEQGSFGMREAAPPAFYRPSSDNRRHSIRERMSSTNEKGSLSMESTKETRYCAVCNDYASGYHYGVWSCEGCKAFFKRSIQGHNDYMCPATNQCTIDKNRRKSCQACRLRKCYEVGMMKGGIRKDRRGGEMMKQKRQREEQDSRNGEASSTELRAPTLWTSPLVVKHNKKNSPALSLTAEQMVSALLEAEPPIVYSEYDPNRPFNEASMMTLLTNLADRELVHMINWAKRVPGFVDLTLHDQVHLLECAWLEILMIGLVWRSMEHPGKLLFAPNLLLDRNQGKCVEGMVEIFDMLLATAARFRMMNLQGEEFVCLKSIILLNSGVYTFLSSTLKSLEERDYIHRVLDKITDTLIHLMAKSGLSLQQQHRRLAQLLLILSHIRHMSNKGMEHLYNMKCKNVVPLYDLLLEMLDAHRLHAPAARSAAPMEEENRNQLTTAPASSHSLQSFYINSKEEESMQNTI
Chain of mouse Peroxisome Proliferator-activated Receptor gamma (PPARg), Pparg (gene 19016) (P37238 whole entry, looked up, the tested form may be a part): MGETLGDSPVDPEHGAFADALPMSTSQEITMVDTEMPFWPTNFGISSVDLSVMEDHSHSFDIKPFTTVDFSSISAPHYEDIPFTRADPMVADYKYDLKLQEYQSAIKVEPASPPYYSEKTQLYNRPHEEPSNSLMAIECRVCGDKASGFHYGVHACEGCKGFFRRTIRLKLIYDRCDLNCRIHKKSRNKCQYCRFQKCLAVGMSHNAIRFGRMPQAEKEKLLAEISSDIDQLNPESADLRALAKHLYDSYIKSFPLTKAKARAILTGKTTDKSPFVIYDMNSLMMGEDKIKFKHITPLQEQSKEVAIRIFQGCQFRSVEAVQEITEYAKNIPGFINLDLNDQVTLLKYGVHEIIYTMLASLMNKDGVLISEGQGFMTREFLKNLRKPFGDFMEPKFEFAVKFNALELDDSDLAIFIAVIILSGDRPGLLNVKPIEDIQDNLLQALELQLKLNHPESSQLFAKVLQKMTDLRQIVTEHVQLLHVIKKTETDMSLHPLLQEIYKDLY
Chain of Peroxisome proliferator-activated receptor gamma (Homo sapiens) (P37231 whole entry, looked up, the tested form may be a part): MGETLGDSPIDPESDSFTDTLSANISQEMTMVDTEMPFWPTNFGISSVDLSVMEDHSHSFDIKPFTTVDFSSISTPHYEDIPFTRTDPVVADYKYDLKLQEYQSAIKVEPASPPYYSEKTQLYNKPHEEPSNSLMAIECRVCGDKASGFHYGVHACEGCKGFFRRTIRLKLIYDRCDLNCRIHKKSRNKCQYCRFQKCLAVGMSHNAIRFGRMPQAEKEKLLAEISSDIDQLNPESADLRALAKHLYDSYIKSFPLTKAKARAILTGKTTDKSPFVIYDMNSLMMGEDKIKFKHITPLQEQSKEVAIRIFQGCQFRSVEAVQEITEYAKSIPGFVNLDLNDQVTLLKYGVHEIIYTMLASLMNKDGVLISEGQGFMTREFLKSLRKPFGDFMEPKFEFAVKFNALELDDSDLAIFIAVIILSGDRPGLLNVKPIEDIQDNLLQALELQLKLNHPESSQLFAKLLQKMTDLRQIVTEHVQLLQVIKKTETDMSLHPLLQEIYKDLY
Chain of human Thyroid hormone Receptor beta (TRb), THRB (gene 7068) (P10828 whole entry, looked up, the tested form may be a part): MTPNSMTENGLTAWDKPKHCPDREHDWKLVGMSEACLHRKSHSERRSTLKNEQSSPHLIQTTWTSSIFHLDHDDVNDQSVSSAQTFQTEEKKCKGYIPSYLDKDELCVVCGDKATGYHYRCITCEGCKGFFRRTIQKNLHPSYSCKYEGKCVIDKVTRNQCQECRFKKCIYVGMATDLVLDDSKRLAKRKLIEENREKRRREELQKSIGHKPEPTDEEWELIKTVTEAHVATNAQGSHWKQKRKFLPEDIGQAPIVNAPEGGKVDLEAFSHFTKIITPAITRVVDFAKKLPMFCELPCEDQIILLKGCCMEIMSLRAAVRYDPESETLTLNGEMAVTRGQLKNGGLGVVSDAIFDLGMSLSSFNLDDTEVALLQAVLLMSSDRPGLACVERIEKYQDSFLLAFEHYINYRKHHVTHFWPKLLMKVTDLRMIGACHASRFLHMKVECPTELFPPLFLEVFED

For the molecule `C#CCC1=C(C)C(OC(=O)C2C(C=C(C)C)C2(C)C)CC1=O` (configuration not stated), the call in assay [1], in assay [2], in [6], in assay [7], in [8] and in [9] was inactive. Moreover, the molecule was called inactive in assay [10], in [11] and in assay [12]. The AC50 in assay [3] was 27.2 µM (active); in assay [4] it was 26.7 µM (active); in assay [5], 320 nM (active).
As for `CCOP(=O)(NC(C)C)Oc1ccc(SC)c(C)c1` (configuration not stated), the molecule was called inactive in assay [10], in assay [11], in [14], in assay [15] and in assay [12]. Further, the half-maximal activity concentration (AC50) was 100 µM (active) and 52.6 µM (active) in [13]; 31.1 µM (active) in [15]; 100 µM (active) in assay [12].
With `Nc1c(Cl)cc([N+](=O)[O-])cc1Cl`, the result in [13], in assay [11], in [14], in assay [15] and in [12] was inactive. For the same molecule, the half-maximal activity concentration (AC50) in assay [15] was 26.8 µM (active).
As for `C#CC(C)(C)NC(=O)c1cc(Cl)cc(Cl)c1`, the outcome in assay [1], in [16], in [6], in assay [7], in assay [8] and in assay [10] was inactive. Further, the result in [13], in assay [14] and in assay [12] was inactive. Further, the concentration at half-maximal activity (AC50) in [5] was 13300 nM (active); in assay [15], 3.34 µM (active).
On to `CCOP(=S)(OCC)Oc1ccc2c(C)c(Cl)c(=O)oc2c1`, for which the molecule was classed as inactive in assay [1], in assay [17], in assay [2], in assay [16], in [6] and in [8]. For the same molecule, the result in [10], in [13], in [11], in assay [14], in assay [15] and in assay [12] was inactive. For the same molecule, the AC50 was 11.4 µM (active) in assay [3], 26.7 µM (active) in assay [4] and 214 nM (active) in [5].

Source of the values: PubChem BioAssay (EPA / NIEHS).
